Hit rate of the full screen: of about 2,400 compounds, about 40 (2%) were called active. Not shown: some 1% with an inconclusive outcome.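 How the source made its calls: active means inhibition at or above 60%; inconclusive means inhibition from 0% up to below 60%; inactive means no inhibition observed.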 This excerpt belongs to a sample that is enriched for actives.
Assay: qHTS Assay for Small Molecule Inhibitors of Mitochondrial Division or Activators of Mitochondrial Fusion: Hit Validation in Malachite Green Assay;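 on inhibition: plate controls were DMSO wells with GTPase for no effect and protein-free buffer wells for full effect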
Conditions: purified GTPase, malachite green phosphate release, A650; hits give high values
Description: The budding yeast S. cerevisiae is a powerful system to study mitochondrial fusion. Unlike other organisms, yeast cells without functional mitochondrial DNA (mtDNA) can be propagated and studied as long as they maintain a mitochondrial compartment and are provided with a fermentable carbon source. When mitochondrial fusion is blocked in yeast, mitochondrial tubules rapidly fragment and division continues unopposed. Under conditions where fusion is compromised in mammalian cells, nearly identical changes in mitochondrial structure have been observed. Thus, these findings indicate that steady state mitochondrial structure in cells is a characteristic and specific indicator of fusion activity. Mounting evidence has pointed to a connection between mitochondrial dynamics and apoptosis in mammalian cells. These studies indicate that in mammalian cells mitochondrial dynamics are more integrated into cellular processes than in yeast cells and have evolved not only to distribute the organelle but also to aid in the regulation of cellular homeostasis. Mitochondrial fusion proteins attenuate apoptosis by inhibiting the release of cytochrome c from mitochondria, in part by controlling cristae structures. Thus, small molecules that inhibit mitochondrial fusion may promote apoptosis and potentially act as novel chemotherapeutics and stimulation of apoptosis has become an attractive target of anti-cancer therapies. To identify inhibitors of mitochondrial division, we exploit the growth phenotypes of mitochondrial fusion-defective mutants. The temperature sensitive fusion alleles, such as fzo1-1 and mgm1-5, cause mitochondrial membranes to fragment in cells under non-permissive conditions and cells lose mtDNA, and are unable to grow in the presence of non-fermentable carbon source glycerol. Inhibiting mitochondrial division rescues growth. The hits were tested by the assay provider in a malachite green assay. NIH Chemical Genomics Center [NCGC] NIH Molecular Libraries Probe Production Centers Network [MLPCN] MLPCN Grant: MH081279 Assay Submitter (PI): Jodi M. Nunnari
Malachite Green Reagent Malachite Green carbinol base- Aldrich 229105 Ammonium molybdate - Sigma A7302 For 100 mL Malachite Green reagent in 1N HCl 16 mL conc. HCL + 32 mL H20 = 48 mL 4N HCl 34 mg malachite green base into 40 mL 1N HCl (10 mL 4N HCl + 30 mL H20) 1 g ammonium molybdate in 15 mL 4N HCl Mix Solutions together. Bring up to […] with H2O. Filter using a 0.2 um tissue culture filter unit (has plastic bottle attached) store at 4 masculine C. (Avoid Glassware/Plastics washed in detergent. Mix solutions in 50 mL conical vials.) For 20 uL reaction volume 1.0 uL Test Drug or DMSO: Added first to each well […]: 25 mM Hepes/Pipes pH 7.0 (H/P) 2.0 uL: 50 mM MgCl2 (final 5mM) 2.32 uL: 1 M NaCl (with contributing protein salt, Final = 150mM) 13.4 uL per reaction. Can be mixed in larger volume (Mini Master Mix) 1.6 uL: Protein 7.5 uM or Protein Freezing Buffer. (Final = 0.6uM) After Protein Added to mini Master Mix, 15ul Total Master Mix added to each well with drug. 4 uL: 500 uM GTP (Final = 100uM), Dilute with 25 mM H/P, store on ice. 20 uL Total Volume Make Master Mix: (Calculate desired reactions and add a few for multi-channel pipetting volume). Multiply the number of desired reactions by 13.4 uL for total Mini Master volume. Multiply the number of desired reactions by 1.6 uL for total Protein volume. Mix, and keep on ice until added to wells. Add 15 uL of Master Mix to each reaction well, incubate with drug for 10 min. For Positive (No Drug) controls add 15 uL Master Mix to wells with only 1 uL DMSO. Make PFB (Protein Freezing Buffer) (no Protein) Master Mix. Multiply the number of desired reactions by 13.4 uL for total Mini Master volume. Multiply the number of desired reactions by 1.6 uL for total PFB volume. Mix, and keep on ice until added to wells Add 10 uL of PFBMaster Mix to each Phosphate Standards well, and 15 uL to each negative control well with DMSO. […]

inhibition, active:
COc1ccc(OC)c(/C=C2\SC(N3CCCC(C)C3)=NC2=O)c1 (stereo unspecified) 66.7%
CC(C)(C)c1ccc2c(c1)OC(C(=O)N/N=C\c1ccccn1)CO2 (stereo unspecified) 66%
CCCc1c(C)nc2ccccc2c1SCCC#N 84.5%
Cc1ccc2c(nc3s/c(=C\c4ccc(-c5ccccc5C(=O)O)o4)c(=O)n32)c1C 86.5%
Cc1ccc(C)c(/C=C/C(=O)c2ccccc(=O)c2O)c1 73.2%
Cc1cc2nc3s/c(=C/c4ccc(-c5ccccc5C(=O)O)o4)c(=O)n3c2cc1C 66.8%
N#CC(Sc1ccccn1)c1ccc(Cl)cc1 (stereo unspecified) 65.5%
O=C(/C=C/c1ccccc1Cl)c1ccccc(=O)c1O 77.4%
C/C(=N\NC(=O)COc1ccccc1-c1ccccc1)c1ccccn1 71.6%
CC(C)c1nc2sc3c(=O)[nH]c(=S)[nH]c3c2c2c1CCC2 104%
Clc1ccc(C[n+]2csc3ccccc32)cc1 71.7%
CCOC(=O)c1sc(NC(=O)c2ccncc2)c(C#N)c1C 104%
Cc1ccc(-c2nnc(NC(=O)c3ccco3)o2)c(C)c1 74.4%
O=C(/C=C/c1ccco1)c1ccc(NC(=O)C23CC4CC(CC(C4)C2)C3)cc1 80.4%
CCOC(=O)c1c(NC(=O)c2ccccc2Cl)sc2c1CCc1ccccc1-2 102%
Cc1c(NC(=O)c2cccs2)cccc1-c1nc2ccccc2s1 85.9%
CCNc1ccc(Br)cc(C(=O)/C=C/c2ccc(Cl)cc2)c1=O 100%
CCCCCn1c(SCCC(C)C)nc2c1c(=O)[nH]c(=O)n2C 96.1%

inhibition, inactive:
COc1cccc(NC(=O)CN(C)C(=O)c2sc3cc(Cl)ccc3c2Cl)c1
O=C(CCCN1C(=O)/C(=C/c2ccccc2)SC1=S)Nc1ccccc1O
O=C(c1cn(-c2ccccc2)nc1-c1cccs1)N1CCN(c2ccccn2)CC1
CCOC(=O)c1c(CN2CCN(c3ccccc3)CC2)oc2ccc(O)cc12
CCOc1ccc(CN(C(=O)c2cc3ccccc3oc2=O)C2CC2)cc1
O=C(/C=C/c1ccco1)Nc1ccc2nn(-c3ccccc3)nc2c1
CCN(CC)C(=O)CSc1nc2cc3c(cc2c(=O)n1CCCCCC(=O)NCc1ccc(OC)cc1)OCO3
O=C(N/N=C/c1cn(-c2cccs2)nc1-c1ccccc1)c1ccccc1Cl
Cc1ccc(C(=O)CSc2nc(C(C)C)nc3ccccc23)cc1
Cc1nc(NCc2ccccn2)c2c3c(sc2n1)CCCC3
N#C/C(=C\c1cn[nH]c1-c1ccc(Cl)cc1)C(=O)NCc1ccccc1
O=C(Nc1ccc(Cl)cc1C(=O)Nc1ccccn1)c1ccco1
N#Cc1ccc(-c2ccccc2)nc1SCC(=O)c1cc2ccccc2oc1=O
O=C1N=C(N2CCN(c3ccccc3)CC2)S/C1=C/c1cccs1
CN(C(=O)C(Cl)Cl)c1ccc(OC(=O)c2ccco2)cc1
CCCc1nnc(NC(=O)CCC(=O)O)s1
Clc1ccc(-c2nnc3sc(Cc4cccs4)nn23)cc1
O=C(CCNC(=O)c1ccccc1Cl)Nc1ccc(Cl)c(C(F)(F)F)c1
Cc1ccc(-n2nnnc2SCC(=O)c2cc(C)n(-c3cc(C)on3)c2C)c(C)c1
Cc1ccc(N=C2NC(=O)/C(=C\c3ccsc3)S2)c(C)c1
CCOC(=O)c1n[nH]n2c1nc(=O)c1ccccc12
O=c1c2cc(N3CCOCC3)ccc2[nH]c(=S)n1CCc1ccccc1
COc1ccc(Nc2ncc(C(=O)N3CCN(Cc4ccccc4)CC3)c3ccccc23)cc1
CC1=C(C(=O)OCc2ccccc2)C(/C=C/c2ccccc2)NC(=S)N1 (stereo unspecified)
O=C(/C=C/c1cccs1)N1CCC2(CC1)Oc1ccc(Cl)cc1C(=O)C21CC(c2cccnc2)=NO1 (stereo unspecified)
O=C(CN1CCN(c2ccccn2)CC1)Nc1ccccc1
COCc1nc2sc3c(c2c(=O)[nH]1)CCCC3
COc1cc2c(c(OC)c1OC)-c1c(cc3c(c1O)OCO3)C[C@@H](C)[C@@H](C)C2
COC(=O)c1cc2c(ccn2-c2ccc(F)cc2)n1Cc1ccc(OC(C)=O)cc1
O=C(COc1ccccc1-c1ccccc1)NCc1cccc(Cl)c1
COc1cccc(C2=CC(=O)C[C@H](c3ccc(Cl)cc3)C2)c1
Cc1csc(NC(=O)C(C)Oc2ccc(Br)cc2)n1 (stereo unspecified)
CC(=O)c1cccc(NC(=O)c2ccc(-c3ccccc3[N+](=O)[O-])o2)c1
COc1cccc(-c2nnc(NC(=O)c3ccc4ncsc4c3)o2)c1
CCOC(=O)c1c(NC(=O)COc2ccccc2F)sc2c1CC(C)(C)NC2(C)C
COC(=O)c1c(NC(=O)c2ccc(C)o2)sc2c1CCCCC2
COc1ccc(Cl)cc1NC(=O)CN(C)C(=O)c1cc2c(F)cccc2s1
O=C(/C=C/c1ccc(Cl)cc1)N(c1ccccn1)C1CCCCC1
CCN(CC(=O)Nc1cc(S(=O)(=O)N2CCCCC2)ccc1Cl)Cc1ccccc1
N/C(=N\OC(=O)c1ccccc1Cl)c1ccc(Cl)cc1
CCOc1ccc(C(=O)Nc2c(C(N)=O)oc3ccccc23)cc1
CS/C(=N\S(=O)(=O)c1cccs1)Nc1ccc(Br)cc1F
CC(Oc1cccc(Cl)c1)C(=O)Nc1cc(Cl)ccc1N1CCOCC1 (stereo unspecified)
O=C(Nc1nc(-c2cccs2)cs1)c1cccc(S(=O)(=O)N2CCCCC2)c1
N#Cc1c(NC(=O)C2CC2)sc2c1CCCCC2
Cc1c(Cl)c([N+](=O)[O-])nn1Cc1ccc(C(=O)Nc2ccc(Cl)cn2)o1
COc1ccc(C(=O)Nc2cc3c(cc2N2CCCCC2)n(C)c(=O)n3C)cc1OC
C#CCOc1ccc(/C=C2\SC(=S)N(Cc3cccnc3)C2=O)cc1
CCN(CC)c1ccc(/C=N/NC(=O)c2ccc([N+](=O)[O-])cc2)cc1
COc1ccc(Br)cc1/C=C/C(=O)Nc1ccc(C)cc1
CCOC(=O)c1c(C)[nH]c(C)c1C(=O)COC(=O)/C=C/c1ccc(Cl)cc1
Cc1cc(-c2ccc(C)c(S(=O)(=O)NCc3ccc(Br)cc3)c2)on1
C/C(N)=C(/C#N)C(=O)COC(=O)C(c1ccccc1)c1ccccc1
O=C(Nc1ccccc1O)c1c(O)c2c([nH]c1=O)CCCC2
CC1=C(C(=O)OCc2ccccc2)C(/C=C/c2ccccc2)N2C(=O)CCSC2=N1 (stereo unspecified)
Cc1cccc(C(=O)N(Cc2nc3ccccc3c(=O)[nH]2)C2CCCCC2)c1
COC(=O)c1sc2nc(C)nc(SCC(=O)C(C)(C)C)c2c1C
CCc1ccccc1NC(=O)/C(C#N)=C/c1ccc(Sc2ccccc2)o1
COc1ccc(NC(=O)CN(C)C(=O)c2ccccc2CCc2ccccc2)cc1
CC(CCc1ccccc1)NC(=O)/C=C/c1ccc(F)cc1 (stereo unspecified)
COc1c(C)cc(Br)cc1C(=O)Nc1cccc(NC(=O)c2ccco2)c1
c1ccc(C(c2ccccc2)N2CCN(Cc3nnnn3C3CCCC3)CC2)cc1
O=C(Nc1cccc(Br)c1)c1ccccc1-c1ccccc1
CC(/C=N/NC(=O)CSc1nnc(SCc2ccccc2)s1)=C\c1ccco1
O=C1C=C(c2cccc(Cl)c2)C[C@@H](c2ccc3c(c2)OCO3)C1
CCSc1nnc(NC(=O)c2ccccc2C)s1
CCCCC(c1nnnn1CC1CCCO1)N1CCN(c2nc3ccccc3s2)CC1 (stereo unspecified)
CCCNC(=S)N1CCN(c2nc(C)nc3sc4c(c23)CCCC4)CC1
CCC(C)N1C(=O)S/C(=C/c2ccc(N3CCOCC3)cc2C)C1=O (stereo unspecified)
Cc1ccc(Cl)cc1N1CCN(C(=O)c2noc(C)c2[N+](=O)[O-])CC1
CCNC(=O)c1ccccc1CCc1ccccc1
COc1ccc(C(=O)CSc2ccc(-c3ccc(C)cc3)nn2)cc1
Cc1ccc2c(=O)cc(C(=O)NCc3ccccc3)oc2c1C
O=C(COc1ccc(F)cc1Br)Nc1ccccc1N1CCOCC1
O=C(Nc1nnc(-c2ccccc2)o1)c1cc(-c2cccs2)nc2ccccc12
O=C(NCc1ccc2c(c1)OCO2)c1ccc(-c2ccc(Cl)cc2)o1
Cc1occc1C(=O)NC1CCCCCCC1
CNC(=O)c1ccsc1NC(=O)c1ccccc1
Cc1cc(Cl)cc(Cl)c1OCCOc1cccc2cccnc12
CCOc1ccc2nc(NC(=O)Nc3cccs3)sc2c1
O=C(Nc1nc(-c2ccncc2)cs1)C1c2ccccc2Oc2ccccc21
Cc1sc(NC(=O)c2ccco2)nc1-c1ccccc1
O=C(NCC1(c2ccccc2)CCCC1)c1ccccc1Br
O=C(Nc1ccc(Cl)c(-c2nc3ccccc3[nH]2)c1)c1ccc2c(c1)OCO2
O=C1C=C(/C=C/C2C=CC=CC2)C[C@@H](c2ccc(Cl)cc2)C1 (stereo partly specified)
CC(=O)Nc1ccc(O)c(-c2nc3ccccc3s2)c1
CC1CCc2[nH]c3ccc(C(=O)N4CCCC(C(F)(F)F)C4)cc3c2C1 (stereo unspecified)
CCOC(=O)c1c(NC(=O)COC(=O)Cn2cnc3ccccc32)sc2c1CCC(C)C2 (stereo unspecified)
